From PubChem BioAssay
JMJD2A Tudor: blocks the human JMJD2A Tudor domain. O75164. AlphaScreen JMJD2A-Tudor / H3K4me3 peptide binding. Potency, µM (titrated, usually from 114 µM), for the others: at the highest dose activity change, negative = inhibition, most hits filed as inhibitors. 390,000 tested, 4.4% active; further: potency means the concentration at half of the fitted maximal effect; on the % scale 0 is the no-effect control and ±100 the full control effect; nearly all actives have a fitted effect of over 50% in size
HP1b chromo inh: blocks HP1-beta chromodomain binding to methylated histone tails. AID 540317. AlphaScreen HP1-beta / biotin-H3K9me3 peptide binding. 390,000 tested, 0.56% active. Potency, µM (series often up to 114 µM), for the others: at the highest dose activity change, negative = inhibition, hits mostly inhibitors; further: potency means the concentration at half of the fitted maximal effect; nearly all actives have a fitted effect of over 70% in size
Target sequence (P83916 whole entry, looked up): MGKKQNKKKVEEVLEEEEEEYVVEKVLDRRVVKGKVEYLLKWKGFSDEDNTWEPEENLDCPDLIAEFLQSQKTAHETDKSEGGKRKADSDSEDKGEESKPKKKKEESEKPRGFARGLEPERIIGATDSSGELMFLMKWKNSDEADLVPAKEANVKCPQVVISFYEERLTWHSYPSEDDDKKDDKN
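Compound inhibition of the preformed complex between 50 nM HP1-beta and 50 nM biotinylated H3K9me3 peptide was read by AlphaScreen. Buffer was PBS pH 7.4 with 0.01% Tween-20. Incubations ran 30 min at room temperature, with 10 ug/mL donor/acceptor beads.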
G9a block: blocks human histone lysine methyltransferase G9a; Potency, µM (titrated, usually from 102 µM), inactives show at the highest dose activity, negative = inhibition, hits mostly inhibitors; Q96KQ7; AID 504332; G9a H3K9 monomethylation, AlphaScreen, 2 h; 350,000 tested, 8.8% active; further: potency means the concentration at half of the fitted maximal effect; on the % scale 0 is the no-effect control and ±100 the full control effect; nearly all actives have a fitted effect of over 75% in size
Target sequence (Q96KQ7 913-1193 limits assumed): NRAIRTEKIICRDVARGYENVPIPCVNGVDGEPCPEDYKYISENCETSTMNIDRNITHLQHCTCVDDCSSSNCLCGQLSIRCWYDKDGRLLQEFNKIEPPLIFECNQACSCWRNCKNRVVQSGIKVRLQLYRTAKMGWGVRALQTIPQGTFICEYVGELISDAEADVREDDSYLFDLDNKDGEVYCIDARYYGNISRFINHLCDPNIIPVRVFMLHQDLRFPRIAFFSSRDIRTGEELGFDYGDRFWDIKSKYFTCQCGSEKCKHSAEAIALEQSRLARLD
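Using a bead-based AlphaScreen, monomethylated H3K9 product from 2 h room-temperature reactions (G9a 20 nM, peptide 500 nM, SAM 20 uM) was detected with 0.5 ug/mL rabbit anti-H3K9me1 antibody.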
CtBP-E1A blk: inhibitors of CtBP/E1A interaction | 340,000 tested, 0.49% active | AlphaScreen GST-E1A/His-CtBP binding, 1536-well; stronger effect = lower value | AID 651724 | activity change, % (no concentration beside the values); in the data active means activity change below about -65%; inconclusive means mostly about -30% to -63%; further: on the % scale 0 is the no-effect control and ±100 the full control effect
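GST-E1A and His-tagged CtBP (125 nM each as 5X stock) were preincubated with pin-transferred compound for 2 h at 37 °C in the dark, then glutathione donor and nickel acceptor beads were added for 1 h before AlphaScreen reading.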
Six1-Eya2 inh: blocks human Six1 binding to Eya2; Q15475+O00167; AlphaScreen GST-Six1/His-Eya2 binding, biochemical; stronger effect = lower value; activity change, % (concentration not given with the values); 360,000 tested, 0.56% active; AID 651725; in the data active means activity change below about -65%; inconclusive means mostly about -30% to -63%; further: on the % scale 0 is the no-effect control and ±100 the full control effect
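Six1/Eya2 binding was read as AlphaScreen signal after compounds were pinned into GST-Six1 plus His-tagged Eya2 (5X stock 250/500 nM) in pH 8.0 Tris/NaCl/TCEP buffer, beads added, then incubated 1 h, 37 C, dark.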
BAZ2B block: inhibitors of human BAZ2B bromodomain; Q9UIF8; AlphaScreen BAZ2B-H3K14Ac peptide displacement; Potency, µM (titrated, usually from 114 µM), for the others: top-dose activity change, negative = inhibition, actives largely listed as inhibitors; 360,000 tested, 4.4% active; AID 504333; further: potency means the concentration at half of the fitted maximal effect; on the % scale 0 is the no-effect control and ±100 the full control effect; nearly all actives have a fitted effect of over 60% in size
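BAZ2B (50 nM) with biotin-H3(5-23)K14Ac peptide (50 nM) in PBS pH 7.4, 0.01% Tween-20, preformed 30 min, then compound 30 min at room temperature; top concentration 110uM. AlphaScreen streptavidin donor/nickel chelate acceptor beads (10 ug/mL final), 20 min dark, signal read.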
The depositor's hits bear a star; ? = inconclusive; / = no result shown; ! = repeats disagree; [ ] = remark or other dose. A selection: hits, their analogues and other compounds. The true share with any hit is near 10%. Unless noted, the call rests on the fitted dose curve; in most records, active means well fitted inhibition curve with a large enough effect; inconclusive means small, poorly fitted or top-dose-only effect; inactive means no such curve, though single readings can be large or run the other way.

SMILES	JMJD2A Tudor	HP1b chromo inh	G9a block	CtBP-E1A blk	Six1-Eya2 inh	BAZ2B block
O=C(O)CCC(=O)NCCn1c(-c2ccccc2)csc1=Nc1ccccc1	-16%	1%	?	2	1	?
CCN(CC)CCOC(=O)C(c1ccccc1)c1ccccc1	-6%	24%	9%[59 µM]	-4	-9	?
CC(=O)NC1C(=O)N(CCN2CCOCC2)c2ccc(F)cc21 (stereo not given)	22µM*	-2%	32µM*	/	-4	10µM*
COc1cc2c(cc1OC)CN(Cc1ccc(F)cc1)CC2	3.2µM*	-17%[57 µM]	?	-1	16	50µM*
Cc1ccc(Cl)cc1NC(=O)C1CCCN(S(=O)(=O)c2cccc3cccnc23)C1 (stereo not given)	-22%	13%	-6%[59 µM]	/	/	-8%
Cc1ccc(NC(=O)CSc2nnc3ccc4ccccc4n23)cc1	?	73%	-6%[59 µM]	/	/	32%
CCc1ccc(C(=O)NNc2ccc(Cl)cc2)cc1	-26%	78%	10µM*	/	10	?
COc1ccc(CC(=O)NCc2n[nH]c(=S)n2-c2ccccc2OC)cc1	14µM*	52%	35µM*	7	-4	/
O=c1oc2ccccc2c(N2CCN(c3ccccc3F)CC2)c1CN1CCCC1	-25%	13%	-26%[59 µM]	/	/	-18%
COc1ccc(NS(=O)(=O)c2ccc3nc(COc4ccc5ccccc5c4)[nH]c3c2)cc1	?	10%	?	-14	-18	62%
O=C(CSc1nc2ccccc2s1)NCCOc1ccc(Cl)cc1	11%	38%	19%[12.7 µM]	3	-11	5%[57.1 µM]
CCOc1ccc(-c2cc3c(=O)n(CC(=O)NCc4ccc(C)cc4)ccn3n2)cc1	-27%	-11%	4%[59 µM]	/	/	-1%
C[C@H](NC(=O)c1nc[nH]c1C(=O)NCCCCCN)C(=O)OCc1ccccc1	45µM*	26%	-10%[2.33 µM]	2	0	50µM*
Cc1ccc(C2CC2c2n[nH]c(=S)n2-c2cccc(C)c2)cc1 (stereo not given)	-27%[11.4 µM]	-19%	14µM*	/	-19	-31%
COc1ccccc1N1CCN(C(=O)c2cnc(N3CCOCC3)c3ccccc23)CC1	-11%	19%[57 µM]	26%[59 µM]	/	/	-4%
CCOc1cccc(/C=C2/NC(=O)N(CC(=O)Nc3cccc(C)c3)C2=O)c1O	-4%	14%	-7%[59 µM]	-23	-6	0%
COC(=O)c1c(-c2ccc(Cl)cc2)noc1N1CCN(c2cccc(C(F)(F)F)c2)CC1	18%	51%[57 µM]	16%[59 µM]	/	/	22%
[O-]/C(=C(\C(=S)Nc1ccc(SC(F)F)cc1)[n+]1ccccc1)c1cc(Cl)ccc1Cl	?	-18%	35µM*	-3	-23	?
COc1ccc(OC)c(CN2CCN(Cc3ccc(OC)c(OC)c3OC)CC2)c1	/	/	/	-2	-3	/
CN(c1ncnc2c1c(-c1ccccc1)cn2-c1cccc(Cl)c1)C1CCCCC1	-29%	24%	-22%[59 µM]	/	/	-32%
CCOC(=O)c1ccc(-c2ccc(/C=N/NC(=O)CN(c3cccc(C)c3)S(C)(=O)=O)o2)cc1	-19%	26%	7.9µM*	2	-6	-35%
O=C(CSc1nc(C2CC2)nc2ccccc12)Nc1ccccc1	-9%	12%	21%[59 µM]	-14	-5	1%
COC(=O)CCNC(=O)N1CCN(c2nnc(C)c3c(C)n(-c4ccccc4)nc23)CC1	-9%	11%	9%[59 µM]	/	/	-11%
Cc1ccc(Cn2c(=N)n(CC(=O)c3ccc([N+](=O)[O-])cc3)c3ccccc32)cc1	-30%	7%	50µM*	8	-4	-23%
C=CCOc1cccc(C2/C(=C(/O)c3ccccc3)C(=O)C(=O)N2CCN2CCOCC2)c1 (stereo not given)	79µM*	12%	?	6	4	?
SMILES	JMJD2A Tudor	HP1b chromo inh	G9a block	CtBP-E1A blk	Six1-Eya2 inh	BAZ2B block
COc1cc(F)ccc1S(=O)(=O)N1CCN(Cc2ccccc2)CC1	-2%	28%	-8%[0.501 µM]	2	-3	2%
CCCc1cc(=O)oc2c(CNc3ccc(OCC)cc3)c(O)ccc12	?	5%	40µM*	-3	-5	?
COCCNc1oc(/C=C/c2ccc(F)cc2)nc1C#N	-1%	20%	5%[59 µM]	/	/	-14%
Oc1ccc(C2CNCc3sccc32)cc1O (stereo not given)	50µM*	?	3µM*	2	-14	15%
C/C(CCN1CCCCc2nc(C)c(C)cc21)=N\O[C@@H](C)CN1CCCCc2nc(C)c(C)cc21	/	/	?	/	/	-35%
CCC1CN(C(=O)Nc2ccc(Br)cc2F)c2ccccc2S1 (stereo not given)	21%	74%	13%[59 µM]	/	/	-1%
N#C/C(=C/c1cccn1-c1cccc(C(=O)O)c1)c1ccc(F)cc1	-35%	-2%	?	/	-17	50µM*
O=S(=O)(c1ccc(Cl)cc1)N1CCN(C2CCN(Cc3ccccc3)CC2)CC1	-20%	4%	-6%	-4	0	0%
O=C(Cc1cccs1)NCc1cccc(Cl)c1	89µM*	48%	26%	3	2	6%
Cn1c(Cc2ccc3c(c2)OCO3)nnc1SCC(=O)N1CCc2ccccc2C1	-22%	6%	45µM*	-4	-4	10%
CCNC(=S)NNC(=S)NCc1ccccc1	1.3µM*	6%	10µM*	7	3	-27%
CCOC(=O)c1c(-c2ccc(OC)cc2)oc2ccc(OCc3ccccc3C)cc12	83%	75%	88%[59 µM]	/	/	66%
c1ccc(N2CCN(c3nc(-c4ccccn4)nc4ccccc34)CC2)cc1	?	?	?	-71*	-67*	1.8µM*
O=C1N=C(N2C=CC(=C3C=CNC=C3)C=C2)/C(=C/N=NC(=O)c2ccccc2O)S1	?	45µM*	71µM*	-26	-19	50µM*
CC(=O)C1=C(C)NC(SCC(N)=O)=C(C#N)C1CC(C)C (stereo not given)	22µM*	-36%	7.1µM*	2	8	-15%
